TDP1 block: inhibitors of human tyrosyl-DNA phosphodiesterase TDP1; recombinant TDP1, AlphaScreen DNA substrate cleavage; Potency, µM (titrated, usually from 130 µM), for the others: at the top dose activity change, negative = inhibition, actives largely listed as inhibitors; 0.28% of 350,000 active; AID 485290; also: % is scaled to controls: 0 for no effect and ±100 for the full control effect; nearly all actives have a fitted effect of over 40% in size
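Enzyme-compound mixtures sat 15 min at room temperature, followed by a 5 min reaction with 15 nM final substrate and 10 min with AlphaScreen beads. Recombinant human Tdp1 was used at 1 nM final.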
Tb PFK inh-1: inhibitors of T. brucei phosphofructokinase. T. brucei PFK, ADP-Glo luminescence. O15648. Potency, µM (series often up to 57.5 µM), for the others: at the top dose activity, negative = inhibition, hits mostly inhibitors. 0.17% of 330,000 active. AID 485367;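 also: 0% = uninhibited 1x PFK enzyme wells and -100% = no-enzyme wells; nearly all actives have a fitted effect of over 60% in size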
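ADP-Glo luminescence quantified ADP after 45 min at room temperature, with 1.25 nM T. brucei PFK, 0.1 mM ATP and 0.5 mM fructose-6-phosphate in pH 8.0 TEA buffer. qHTS titrations up to 57 µM; curves classified by quality.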
PLK1 PBD inh: inhibitors of human PLK1 polo-box domain binding. AID 720504. Potency, µM, for the others: max response, negative = inhibition, actives largely listed as inhibitors. 2.8% of 360,000 active. Plk1 PBD binding of FITC phosphopeptide, fluorescence polarization; also: series mostly up to about 57 µM; % is scaled to controls: 0 for no effect and ±100 for the full control effect; nearly all actives have a fitted effect of over 65% in size
Target sequence (P53350 whole entry, looked up, the tested form may be a part): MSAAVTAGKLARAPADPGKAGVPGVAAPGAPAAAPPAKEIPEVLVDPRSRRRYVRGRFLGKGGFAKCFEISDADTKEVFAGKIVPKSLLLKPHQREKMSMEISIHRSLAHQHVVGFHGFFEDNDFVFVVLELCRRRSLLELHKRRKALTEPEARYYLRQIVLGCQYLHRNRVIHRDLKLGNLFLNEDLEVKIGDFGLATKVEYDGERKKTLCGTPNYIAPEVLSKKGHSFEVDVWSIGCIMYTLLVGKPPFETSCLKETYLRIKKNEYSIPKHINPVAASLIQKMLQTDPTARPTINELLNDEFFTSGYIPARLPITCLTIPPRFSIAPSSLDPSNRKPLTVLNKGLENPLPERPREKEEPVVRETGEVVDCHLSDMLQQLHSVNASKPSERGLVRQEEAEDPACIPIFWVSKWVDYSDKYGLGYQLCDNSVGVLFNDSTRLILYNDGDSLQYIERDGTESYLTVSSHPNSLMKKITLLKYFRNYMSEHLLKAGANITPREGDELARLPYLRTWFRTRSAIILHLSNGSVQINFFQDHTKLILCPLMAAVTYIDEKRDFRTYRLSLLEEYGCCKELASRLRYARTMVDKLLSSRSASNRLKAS
VDR inh: blocks the human vitamin D receptor; P11473; VDR-SRC2-3 peptide fluorescence polarization, 2 h; Potency, µM, without a hit: max response, negative = inhibition, usual class: inhibitors; 0.93% of 400,000 active; AID 504847; also: % is scaled to controls: 0 for no effect and ±100 for the full control effect
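Fluorescence polarization assay of small-molecule disruption of VDR binding to coregulator peptide SRC2-3. Compounds and controls pin-transferred, then read after 2 h incubation at ambient room temperature.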
ASM inhibitor: inhibitors of human secretory acid sphingomyelinase. 0.006% of 340,000 active. placental ASM, HMU-PC fluorogenic substrate, 60 min. AID 504937. P17405. Potency, µM (series often up to 57.5 µM), for the others: top-dose activity change, negative = inhibition, hits mostly inhibitors
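Fluorescence read-out (Ex 386 nm, Em 447 nm) after stopping the reaction at pH 10. Enzyme: ASM from human placenta; substrate HMU-PC0, 9 uM final; 60 min, 37 °C. Compound preincubation 10 min, ambient temperature.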
Pin1 inhibitor: blocks the human prolyl isomerase Pin1; Potency, µM (highest dose often 115 µM), for inactives: at the top dose activity, negative = inhibition, actives largely listed as inhibitors; 0.009% of 390,000 active; Q13526; Pin1 FP peptide displacement, HiFluor488, 10 min; active = well fitted inhibition curve with a large enough effect in the polarisation, with a control signal flat, not every such curve was filed as active; inconclusive = small, poorly fitted or top-dose-only effect, or effect the other way, or a change in a side signal; inactive = no such curve, though single readings can be large or run the other way; the % refers to the polarisation; also: % is scaled to controls: 0 for no effect and ±100 for the full control effect
Target sequence (Q13526 whole entry, looked up): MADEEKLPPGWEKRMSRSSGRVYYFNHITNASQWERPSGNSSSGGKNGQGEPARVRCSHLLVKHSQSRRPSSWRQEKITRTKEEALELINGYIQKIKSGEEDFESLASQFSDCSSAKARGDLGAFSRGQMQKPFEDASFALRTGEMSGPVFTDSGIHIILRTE
Tb PFK KinaseGlo: inhibits T. brucei PFK measured by ATP depletion; Potency, µM (series often up to 57.5 µM), without a hit: at the top dose inhibition; AID 504636; 47% of 1,100 active; shares compounds with Tb PFK inh-1; Tb PFK enzyme, ATP depletion, Kinase-Glo Plus luminescence; calls by dose curve; also: nearly all actives have a fitted effect of over 60% in size
Tb PFK inh-2: validation of T. brucei phosphofructokinase inhibitors | purified T. brucei PFK, ADP-Glo luminescence, 45 min | 41% of 1,100 active | Potency, µM (top dose mostly 57.5 µM), for the others: at the top dose activity change, negative = inhibition, actives largely listed as inhibitors | shares compounds with Tb PFK inh-1;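 also: plate controls were full PFK enzyme control for no effect and no enzyme control for full effect; nearly all actives have a fitted effect of over 60% in size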
* marks the source's active call; other numbers are inactive results; i = inactive; ? = inconclusive; · = no result given; ! = not confirmed by another sample; [ ] = another dose, or the depositor's remark. Only some compounds are listed: those with a hit (about 3.1% of all), similar ones and a draw of the others. Unless noted, calls follow the shape of the dose curve; as a rule, active = well fitted curve in the direction sought with a large enough effect; inconclusive = small, poorly fitted or top-dose-only effect, or another doubt; inactive = no such curve, though single readings can be large; an effect the other way counts as inactive or inconclusive. Potency is read from the fitted curve at half-maximal effect.

SMILES	TDP1 block	Tb PFK inh-1	PLK1 PBD inh	VDR inh	ASM inhibitor	Pin1 inhibitor	Tb PFK KinaseGlo	Tb PFK inh-2
COc1cccc(CNc2ccc(F)c([N+](=O)[O-])c2)c1O	0%	?	-4%	-4%	-3%	-2%	19µM*	30µM*
O=C(NCc1cccc(Cl)c1)c1ccc2c(c1)OCO2	0%	?	-8%	-12%	3%	0%	24µM*	30µM*
CC(C)n1ncc2c(C(=O)Nc3ccc(S(N)(=O)=O)cc3)cc(C3CC3)nc21	5%	?	-9%	-9%	11%	7%	-33%	?
C=C[C@@H]1CN2CC[C@H]1C[C@H]2[C@H](O)c1ccnc2ccccc12	-2%	·	·	1%	·	·	·	·
CO[C@H]1C=C2CCN(C)[C@@H]2[C@@H]2c3cc4c(cc3C(=O)O[C@H]21)OCO4	11%[21 µM]	·	·	4%	·	·	·	·
Cc1ccc(-c2nnc(Nc3ccc(O)cc3)c3ccccc23)cc1S(=O)(=O)N1CCOCC1	2%[2.28 µM]	·	·	?	·	3%	·	·
Cc1occc(=O)c1OC(=O)Nc1ccc(Cl)c(Cl)c1	3%	30µM*	-11%	-12%	0%	-1%	?	?
O=C(NCCc1c[nH]c2ccccc12)OCCSS(=O)(=O)O	1%	24µM*	-28%	-20%	3%	2%	24µM*	?
C=CCN1C(=O)/C(=C/c2ccc(N3CCOCC3)o2)C(=O)NC1=S	-5%	0%	78%	-5%	0%	?	·	·
CC1CC[C@@]2(OC1)O[C@@H]1[C@@H](O)[C@H]3C4CC[C@H]5C[C@@H](O[C@@H]6O[C@H](CO)[C@H](O[C@@H]7O[C@H](CO)[C@@H](O)[C@H](O[C@@H]8OC[C@@H](O)[C@H](O)[C@H]8O)[C@H]7O[C@@H]7O[C@H](CO)[C@@H](O)[C@H](O[C@@H]8O[C@H](CO)[C@@H](O)[C@H](O)[C@H]8O)[C@H]7O)[C@H](O)[C@H]6O)[C@H](O)C[C@]5(C)C4CC[C@]3(C)[C@H]1[C@@H]2C (some centres undefined)	16%[56.1 µM]	·	·	-10%	·	·	·	·
O=C(O)c1cc2ncc(-c3[nH]ncc3[N+](=O)[O-])cn2n1	-14%	?	-14%	4%	0%	?	-21%	?
COC(=O)[C@@H]1C[C@@]2(O)[C@H](O)[C@H](O)[C@H](O)C[C@H]2N1Cc1cccnc1	3%	·	·	·	·	·	·	·
O=C(O)[C@@H](c1ccccc1)N1Cc2ccccc2C1=O	·	?	-15%	-16%	-2%	1%	?	?
NS(=O)(=O)c1cc(C(=O)OCC(=O)Nc2ccc3[nH]c(=O)[nH]c3c2)ccc1Cl	-1%	?	4%	-16%	-2%	4%	·	·
CCOc1cccc(N2C(=O)/C(=C/c3ccco3)C(=O)NC2=S)c1	·	?	12µM*	?	4%	-7%	?	?
C=CCN1CCC23c4c5ccc(O)c4OC2/C(=N/N=C2\CCC4(O)C6Cc7ccc(O)c8c7C4(CCN6CC=C)C2O8)CCC3(O)C1C5 (centres undefined)	17%	·	·	-12%	·	·	·	·
CN1CCCC2(CCN(C(=O)c3csnn3)CC2)C1	·	·	·	8%	·	·	·	·
COc1ccc(OC(=O)Nc2ccc([N+](=O)[O-])cc2OC)cc1	-1%	?	-8%	-10%	-7%	1%	·	·
O=C(Nc1ccccc1)N1CC[C@@]2(CCCNC2)C1	·	·	·	-22%	·	·	·	·
CC(C)Oc1ccc(C(=O)Nc2ccc3c(c2)CCCN3C(=O)c2cccs2)cc1	1%	·	·	1%	·	64%	·	·
NS(=O)(=O)c1ccc(NC(=S)NCc2ccc(F)cc2)cc1	3%	24µM*	21µM*	?	-2%	-2%	11µM*	24µM*
Cc1cc(C)cc(-n2c(C)cc(/C=C3\C(=O)NC(=O)N(C)C3=O)c2C)c1	0%	-1%	?	-5%	0%	8%	·	·
COc1ccc(C2SCC(=O)Nc3c2c(C)nn3-c2ccccc2)cc1 (centres undefined)	6%	1%	-14%	-13%	1%	0%	·	·
O=C1CC(c2ccc(O)c(O)c2)Oc2c1ccc(O)c2O (centres undefined)	·	?	-21%	9%	-4%	?	1.9µM*	2.1µM*
CCc1ccccc1NC(=O)CNC1CCCCC1	0%	1%	-1%	4%	-1%	?	·	·
SMILES	TDP1 block	Tb PFK inh-1	PLK1 PBD inh	VDR inh	ASM inhibitor	Pin1 inhibitor	Tb PFK KinaseGlo	Tb PFK inh-2
Cc1cc(SCc2ccc(Cl)c(Cl)c2)nc(=O)[nH]1	1%	?	-4%	-1%	0%	6%	12µM*	24µM*
O=C(COc1ccc(Cl)cc1Cl)N/N=C/c1ccc[nH]1	8%	?	-8%	-8%	-1%	0%	6.7µM*	15µM*
Cc1cc(C)nc(SCc2nnc(SCc3ccc([N+](=O)[O-])cc3)n2Cc2ccco2)n1	7%	?	-13%	4%	-2%	-2%	11µM*	15µM*
NC(=O)Nc1ccc(Cl)cc1	2%	21µM*	-1%	-1%	-2%	-13%	24µM*	30µM*
CSCC[C@H](NC(=O)[C@H](Cc1ccccc1)NC(=O)CNC(=O)CNC(=O)[C@@H](N)Cc1ccc(O)cc1)C(=O)O	5%	·	·	-1%	·	·	·	·
O=C(Nc1ccc(Cl)cc1)Nc1cccnc1	-10%	17µM*	-9%	9%	-1%	-9%	?	?
O=C(O)C(Cl)(Cl)Br	8%	·	·	·	·	·	·	·
COc1ccc(C(=O)CSc2nnc(CNc3ccc(F)cc3)o2)cc1	0%	17µM*	-15%	-2%	-3%	0%	12µM*	24µM*
O=[N+]([O-])c1ccc(CNc2ccc(F)cc2)s1	8%	17µM*	-14%	-24%	0%	4%	7.6µM*	9.5µM*
Nc1nnc(Cc2ccc(Cl)c(Cl)c2)s1	3%	19µM*	-21%	-6%	-1%	-2%	7.6µM*	19µM*
CCNS(=O)(=O)c1ccc(NC(=O)Cn2cc([N+](=O)[O-])cn2)cc1	5%	12µM*	?	-2%	-4%	1%	12µM*	?
C=C(C)[C@]12C[C@@H](C)[C@@]34O[C@](Cc5ccccc5)(O[C@@H]1[C@@H]3C=C(COC(=O)Cc1ccc(O)c(OC)c1)C[C@]1(O)C(=O)C(C)=C[C@@H]41)O2	12%	·	·	-13%	·	·	·	·
CNS(=O)(=O)c1ccc(N=Cc2c(O)n(-c3ccc(C)cc3)c(=O)[nH]c2=O)cc1	-1%	-2%	2%	25%	11%	19%	·	·
Clc1ccc(C(c2ccccc2Cl)C(Cl)(Cl)Cl)cc1 (centres undefined)	-1%	·	·	·	·	·	·	·
Cc1c(P(=S)(c2ccccc2)c2ccccc2)[n+]2ccccc2n1CCCc1ccccc1	2%	·	·	·	·	?	·	·
Cc1ccc(NC2c3ncccc3C(=O)N2Cc2cccs2)cc1C (centres undefined)	-9%	?	-5%	15%	-4%	1%	20%	-20%
O=c1cccc2n1CC1CC2CN2CCCCC12 (centres undefined)	4%	·	·	2%	·	·	·	·

Screening results (PubChem BioAssay)
